Results filed as inconclusive are left out. Activity calls are given as the source filed them. Calls come from the whole dose curve; as a rule, active = well fitted cell-killing curve with a large enough effect; inconclusive = small, poorly fitted or top-dose-only effect, or effect the other way; inactive = no such curve, though single readings can be large or run the other way.
% is set by controls: 0 for no effect and ±100 for the full control effect; potency is the fitted concentration of half-maximal effect.

The subject of this experiment is Tov-21-G. Put plainly: Confirmatory qHTS for gynecologic anti-cancer compounds from libraries of approved drugs and bioactive compounds. Note: nearly all actives have a fitted effect of over 55% in size. The following applies: gynecologic cancer cell panel viability, ATPlite luminescence, 48 h; series mostly up to 57.7 µM; activity change, negative = viability loss: at the top concentration. The procedure, abridged: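 Viability is measured as ATP-dependent luciferase light using ATPlite, read 15 min after reagent addition at room temperature. Compounds, in DMSO, span 57.5 uM down to 0.977 nM over 11 threefold steps for 48 h.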
For `CN(C)C/C=C/C(=O)Nc1cc2c(Nc3ccc(F)c(Cl)c3)ncnc2cc1OC1CCOC1` (stereo not drawn), the Potency was 3.43 µM (active).
`COc1ccccc1N1CCN(CC(O)COc2cccc3ccccc23)CC1` (stereo not drawn): the “activity change, negative = viability loss” value was 18.9% (inactive).
Regarding `CC(C)C[C@H](NC(=O)[C@@H](NC(=O)c1cccc(-c2ccccc2)n1)[C@@H](C)O)B(O)O`, the Potency is 1.72 µM (active).
For the compound `O=C(c1ccc(F)c(F)c1Nc1ccc(I)cc1F)N1CC(O)([C@@H]2CCCCN2)C1`, the Potency is 9.68 µM (active).
Regarding `Cn1c(=O)c(F)c(Nc2ccc(I)cc2F)c2c(=O)n(CC(O)CO)cnc21` (stereo not drawn), the Potency is 2.73 µM (active).
Same read-out and setting: the value for `NS(=O)(=O)OC[C@@H]1C[C@@H](n2ccc3c(N[C@H]4CCc5ccccc54)ncnc32)C[C@@H]1O` was 1.72 µM (active).
For `COc1ccc(OC)c(-c2nnc3ccc(-c4ccc(OC)c(O[C@@H]5CCOC5)c4)nn23)c1`, the “activity change, negative = viability loss” value was -39.4% (inactive).
For `CCN(CC)CCOc1ccc(/C(=C(\Cl)c2ccccc2)c2ccccc2)cc1`, the Potency was 126 µM (active).
As for `Nc1ccn([C@@H]2O[C@H](CO)[C@@H](O)C2(F)F)c(=O)n1`, the Potency was 6.11 µM (active).
Still for that read-out and setting: the value for `CNC(=O)c1ccccc1Sc1ccc2c(/C=C/c3ccccn3)n[nH]c2c1` was 10.9 µM (active); that for `CC(C)C[C@H](NC(=O)[C@H](Cc1ccccc1)NC(=O)c1cnccn1)B(O)O` was 0.0968 µM (active); that for `CN[C@@H](C)C(=O)N[C@H]1CN(C(=O)CC(C)C)CC[C@H]2CC[C@@H](C(=O)NC(c3ccccc3)c3ccccc3)N2C1=O` was 21.7 µM (active).
Consider `CC[C@@]1(O)C(=O)OCc2c1cc1n(c2=O)Cc2cc3c(CN(C)C)c(O)ccc3nc2-1`, for which the Potency is 5.44 µM (active).
